About 83,000 compounds went through this panel and 20% of them were active in at least one assay; those are over-represented in the sample as a whole.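 The test compound was applied at a single concentration to cells in 96-well plates for 48 hours, and percent growth was recorded.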 Unmarked numbers belong to inactive results. Active and inactive are the calls of the source. Rule for the calls: active = growth percent below 10; inactive = the rest.

In the assay the test system is NCI-H322M lung. As to the kind of experiment: NCI-60 one-dose screen, 48 h (100 = growth as untreated, 0 = no growth, -100 = all killed). The settings on record: 10 µM.
As for `O=c1oc2ccc(-c3ccc(F)cc3F)cc2c(=O)n1-c1ccc(F)c(Cl)c1`, the growth was -1.73% (active).

In the case of `O=C(c1ccc(O)cc1)C1[C@H](c2ccccc2Br)[C@@H](c2ccccc2)NC12C(=O)Nc1ccc(Br)cc12` (stereo partly drawn), the growth was 55.6%.

Take `O=C(Nc1cccc(-c2cn(-c3ccc4oc(=O)ccc4c3)nn2)c1)Nc1cc(C(F)(F)F)cc(C(F)(F)F)c1`: the growth is 34.4%.

As for `O=C1N/C(=N\c2nccs2)S/C1=C\c1cccs1`, the growth was 45.2%.

For the molecule `COc1ccc2[nH]c(O)c(N=NC(=O)COc3ccc(NC(=O)Nc4ccc(Cl)cc4)cc3)c2c1`, the growth is 67.8%.

Turning to `COc1ccc(OC)c(-c2cc(-c3c[nH]c4ccccc34)nc(N)c2C#N)c1`, the growth is 24.8%.

For `N#Cc1ccc(-c2nn(-c3ccc(C(=O)O)cc3)cc2CNc2ccc(Oc3ccccc3)cc2)cc1`, the growth was 88.2%.

Consider `N#Cc1ccc(-c2nn(-c3ccc(C(=O)O)cc3)cc2CNc2cc(Cl)cc(C(F)(F)F)c2)cc1`, for which the growth is 36.4%.

For the molecule `CO[C@@H]1CSS[C@H]1Cn1nc(-c2ccc(Oc3ccccc3)cc2)c2c(N)ncnc21`, the growth was 76.4%.

Take `Cc1ccn2c(C(=O)c3ccc(Br)cc3)cc(-c3cc(-c4ccc(N(C)C)cc4)c(C#N)c(N)n3)c2c1`: the growth was 41%.

Turning to `O=c1c2ccccc2nc(COc2ccccc2)n1/N=C/c1ccc(F)cc1`, the growth is 96.6%.

As for `Nc1nc(Nc2ccc(Cl)cc2)nn1Cc1cccc(Br)c1`, the growth was 44.7%.

For `CC(C)CCSc1nc(NC2CC2)c(C#N)c(-c2ccc(C(C)C)cc2)n1`, the growth was 113%.

(Values after PubChem BioAssay (NCI).)
